This is a sample that favours compounds with a hit; in the whole collection about 7.7% have one here.
HCMV inh: qHTS Assay for inhibitors of the human cytomegalovirus (HCMV). HFF cells, HCMV-luciferase reporter, 72 h; stronger effect = lower value. activity change, negative = inhibition, % at 57.5 µM. actives 4.5% (n = 410,000). AID 1259415, 2018; in the data active = activity change below about -60%; inconclusive = no clear call, values can overlap the other calls; inactive = above about -39%
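After 16 h attachment at 37C, HFF cells received test compound and HCMV-luciferase (1 PFU/cell); reporter luminescence read 72 h later, data normalized against buffer-only and known inhibitor Salinomycin.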
FBPA Giardia inh: qHTS Assay for Inhibitors of Fructose-1,6-bisphosphate Aldolase from Giardia Lamblia. purified Giardia FBPA. A8B2U2. Potency, µM (doses to about 59.6 µM), hits mostly inhibitors. actives 0.71% (n = 290,000); also: nearly all actives have a fitted effect of over 55% in size
Target sequence (A8B2U2 whole entry, looked up): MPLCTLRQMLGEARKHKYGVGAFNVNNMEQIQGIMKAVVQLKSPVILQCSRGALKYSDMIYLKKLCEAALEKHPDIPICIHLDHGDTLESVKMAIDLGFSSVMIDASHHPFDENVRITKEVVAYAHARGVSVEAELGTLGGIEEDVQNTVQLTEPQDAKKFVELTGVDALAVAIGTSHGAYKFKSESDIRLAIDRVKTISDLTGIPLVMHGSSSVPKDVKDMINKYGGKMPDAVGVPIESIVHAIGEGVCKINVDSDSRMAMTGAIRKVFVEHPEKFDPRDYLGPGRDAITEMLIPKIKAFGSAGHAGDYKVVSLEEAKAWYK
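40 nM FBPA preincubated 10 min at RT with compound (up to 57.5 uM final), then substrate plus GAPDH/TPI/NAD/arsenate coupling and diaphorase/resazurin added. Fluorescence read after 20 min at RT, 525/598 nm.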
FMDV antiviral: High Throughput Screening for Foot and Mouth Disease Virus Antivirals | FMDV antiviral cell-based qHTS | Potency, µM (titrated, usually from 57.9 µM), actives largely listed as inhibitors | actives 1.2% (n = 410,000); calls by dose curve; tested in HEK293T cells; also: read-out not given here; nearly all actives have a fitted effect of over 45% in size
Sm TGR block: qHTS Assay for the Inhibitors of Schistosoma Mansoni Peroxiredoxins; Potency, µM (top dose mostly 114 µM), hits mostly inhibitors; purified TGR, DTNB reduction, TNB absorbance 405 nm; actives 3% (n = 360,000); Schistosoma mansoni thioredoxin glutathione reductase (TGR), Q962Y6; AID 485364, 2010; also: nearly all actives have a fitted effect of over 60% in size
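Kinetic colorimetric format: TGR-catalysed, NADPH-driven DTNB reduction monitored via TNB absorbance. Enzyme dispensed at 20 nM; compound exposure 15 min at room temperature before reaction start.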
RE007 growth inh: qHTS Assay for Inhibitors of the HIV-1 protein Vpr; S. pombe RE007 Vpr strain, BacTiter-Glo ATP luminescence, 24 h; Potency, µM (doses to about 92.2 µM), usual class: inhibitors; actives 0.21% (n = 360,000); AID 651644, 2012; active = well fitted falling curve with a large enough effect; inconclusive = small, poorly fitted or top-dose-only effect; inactive = no such curve, though single readings can be large or run the other way; also: nearly all actives have a fitted effect of over 50% in size
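Fission yeast RE007 carrying one integrated HIV-1 vpr copy, seeded at OD 0.01 in PMG+AL medium with 23 nL pinned compound. Grown 24 h at 30 degrees; viability read by BacTiter-Glo luminescence after 5 min.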
Tb PYK inh: qHTS of Trypanosoma Brucei Inhibitors. pyruvate kinase (Trypanosoma brucei), Q57TT1. TbPYK enzyme, Kinase-Glo Plus ATP luminescence, 45 min. Potency, µM (highest dose often 76.8 µM), hits mostly inhibitors. actives 0.12% (n = 410,000). AID 624173, 2012; also: nearly all actives have a fitted effect of over 50% in size
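In this concentration-response screen, enzyme-free wells defined baseline while DMSO plates tracked drift. Each reaction combined TbPYK, substrate, compound and 130 uM ADP for 45 min at room temperature. Kinase-Glo Plus luminescence gave the signal.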
Large screens that a line does not name were inactive; ! = not active in a repeat. Unless noted, calls follow the shape of the dose curve; as a rule, active = well fitted curve in the direction sought with a large enough effect; inconclusive = small, poorly fitted or top-dose-only effect, or another doubt; inactive = no such curve, though single readings can be large; an effect the other way counts as inactive or inconclusive.

O=c1/c(=C/c2ccc([N+](=O)[O-])cc2)sc2n1CCCN=2	HCMV inh -91
COc1ccc(CCNC(=O)CCCn2nc(C)c3sc4ccccc4c3c2=O)cc1OC	none (no result: FBPA Giardia inh, RE007 growth inh)
COc1ccc(NS(=O)(=O)c2ccc(N3CCOCC3)c(N)c2)cc1	HCMV inh -70, FMDV antiviral inconclusive, Sm TGR block inconclusive (no result: FBPA Giardia inh)
COc1ccc(NS(=O)(=O)c2cc(NC(=O)[C@H](C)NC(N)=O)ccc2N2CCCC2)cc1	HCMV inh -85 (no result: FBPA Giardia inh, Sm TGR block)
CCOC(=O)c1sc(=S)n(-c2ccccc2)c1NC(C)=O	Sm TGR block 45µM
COc1ccccc1CCn1c(=O)c(-c2cccc(Cl)c2)nc2cncnc21	none (no result: HCMV inh, Sm TGR block, RE007 growth inh, Tb PYK inh)
CN1CC(C(=O)c2ccc([N+](=O)[O-])cc2)C(c2ccc(Cl)cc2)C1 (stereo unspecified)	HCMV inh -64, Sm TGR block inconclusive
CCCn1c(=O)c(C(=O)Nc2ncccc2O)c(O)c2ccccc21	FBPA Giardia inh inconclusive
Cc1ccc(Nc2ccc(N3CCN(C(=O)c4cccc([N+](=O)[O-])c4)CC3)nn2)cc1	HCMV inh -62 (no result: FBPA Giardia inh, RE007 growth inh)
COc1ccc2c(c1)[nH]c1c(N3CCSCC3)ncnc12	HCMV inh inconclusive, FMDV antiviral 25.1µM
CNC(=O)/C(=C/c1ccc2c(c1)OCO2)NC(=O)c1ccc(Br)cc1	none
CCOc1ccc(C(c2c(C)n(C)n(-c3ccccc3)c2=O)c2c(C)n(C)n(-c3ccccc3)c2=O)c(O)c1	none (no result: FBPA Giardia inh, Sm TGR block)
COc1cc(CN2CCCC(C(=O)c3ccc4c5c(cccc35)CC4)C2)cc(OC)c1O (stereo unspecified)	FBPA Giardia inh 7.92µM, Sm TGR block 14.1µM
CCCN(CCC)C(=O)CSc1nc2n[nH]c(C)c2c(=N)n1-c1ccc(OCC)cc1	none (no result: HCMV inh)
COc1cc(SC)ccc1C(=O)Nc1ccc(Br)cn1	HCMV inh -83.2
COc1ccc(CNC(=O)CCS(=O)(=O)c2ccc3c(c2)oc(=O)n3C)cc1	none (no result: FBPA Giardia inh)
CCn1ncc(CN2CCCC(C(=O)c3cccc(OC(C)C)c3)C2)c1C (stereo unspecified)	none
CCN(CC)C(=O)CSc1nc2sc3c(c2c(=O)n1CCCOC)CCC3	HCMV inh -76.1
O=C(Cc1cc(=O)[nH][nH]1)N/N=C/c1cccc2ccccc12	HCMV inh -90
CCCCn1nnc(NC(=O)c2ccc(-c3cccc(Cl)c3)o2)n1	Sm TGR block 25.1µM (no result: HCMV inh)
Cc1cccc(NC(=O)C[n+]2ccc(N(C)C)cc2)c1	HCMV inh inconclusive, FBPA Giardia inh inconclusive
Cc1ccc(CN(Cc2ccco2)C(=S)NCC(=O)NCc2cccnc2)cc1	FBPA Giardia inh inconclusive
COc1ccc(C(=O)N2CCN(Cc3ccccc3[N+](=O)[O-])CC2)cc1	FBPA Giardia inh inconclusive
O=S(=O)(NCc1nc(N2CCCC2)c2cc(Cl)ccc2n1)c1ccccc1OC(F)(F)F	none (no result: HCMV inh, FBPA Giardia inh, Sm TGR block, RE007 growth inh, Tb PYK inh)
O=C(CCn1c(=O)sc2ccccc21)Nc1cccnc1	Sm TGR block 50µM (no result: FMDV antiviral)
Cc1ccc(C2CC(=O)Oc3cc4c(cc32)OCO4)cc1 (stereo unspecified)	FBPA Giardia inh 50µM (no result: HCMV inh, FMDV antiviral, Sm TGR block, RE007 growth inh, Tb PYK inh)
N#CC(c1ccc(Cl)cc1)c1ccc(Cl)nn1 (stereo unspecified)	HCMV inh -81.7
Cc1ccc(-c2nc(CS(=O)(=O)CC(=O)NC3CCCCCC3)c(C)o2)cc1	Sm TGR block 25µM
Cc1ccc(CNC(=O)C2CC(c3cccc([N+](=O)[O-])c3)=NO2)o1 (stereo unspecified)	Sm TGR block 32µM
Cc1c(-c2ccccc2)oc2c(C(=O)N3CCN(c4ccccc4F)CC3)cccc2c1=O	none
O=C(NCc1ccco1)c1ccc2c(c1)C(=O)c1ccccc1-2	Sm TGR block 12.6µM
